Compounds with a hit are over-represented: about 8.8% of the library has one in this group of screens.
HPGD block = qHTS Assay for Inhibitors of HPGD (15-Hydroxyprostaglandin Dehydrogenase). 15-hydroxyprostaglandin dehydrogenase [NAD(+)] (Homo sapiens), P15428. purified HPGD, NADH fluorescence kinetic, PGE2 substrate. Potency, µM, without a hit: at the highest dose activity change, negative = inhibition, actives largely listed as inhibitors. hit rate 4.3% among 150,000; note: % is set by controls: 0 for no effect and ±100 for the full control effect
Target sequence (P15428 whole entry, looked up): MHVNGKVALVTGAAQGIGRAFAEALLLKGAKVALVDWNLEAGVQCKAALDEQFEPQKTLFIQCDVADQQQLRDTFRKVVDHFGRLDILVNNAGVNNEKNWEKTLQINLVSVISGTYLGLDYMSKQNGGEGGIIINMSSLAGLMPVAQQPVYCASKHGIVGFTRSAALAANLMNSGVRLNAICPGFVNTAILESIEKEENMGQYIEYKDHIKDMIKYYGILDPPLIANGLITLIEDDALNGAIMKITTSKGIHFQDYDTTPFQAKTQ
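20 nM HPGD preincubated 15 min at room temperature with compound in 50 mM Tris-HCl pH 8, 0.01% Tween 20. Started with 1 mM NAD+ and 30 uM prostaglandin E2; NADH fluorescence (360/450 nm) read 5 times over 30-s intervals, last minus first.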
HTT aggregate = qHTS Multiplex Assay to Identify Dual Action Probes in a Cell Model of Huntington: Aggregate Formation (GFP). PC12 HttQ103-GFP aggregates, Acumen cytometry, 40 h. Potency, µM (titrated, usually from 46.1 µM), for inactives: top-dose activity change, negative = inhibition, actives largely listed as inhibitors. hit rate 1.1% among 220,000. AID 1688, 2009; active = well fitted curve in the direction sought with a large enough effect; inconclusive = small, poorly fitted or top-dose-only effect, or another doubt; inactive = no such curve, though single readings can be large; an effect the other way counts as inactive or inconclusive; note: % is set by controls: 0 for no effect and ±100 for the full control effect; nearly all actives have a fitted effect of over 60% in size
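PC12/HTTQ103-GFP, ecdysone-inducible; teb 100 nM; cpd qHTS titration; GFP aggregates read on laser cytometer, Ex 488/Em 500-530 nm.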
HTT ATP protect = qHTS Multiplex Assay to Identify Dual Action Probes in a Cell Model of Huntington: Cytoprotection (ATP) | Potency, µM (doses to about 56.4 µM), for inactives: cytoprotection (ATP increase), actives largely listed as activators | hit rate 0.14% among 230,000 | AID 1471, 2008 | PC12 HTT-Q103 induced, cytoprotection, ATP luminescence, 40 h; active = well fitted curve in the direction sought with a large enough effect; inconclusive = small, poorly fitted or top-dose-only effect, or another doubt; inactive = no such curve, though single readings can be large; an effect the other way counts as inactive or inconclusive; note: % of control where 0% means no effect; nearly all actives have a fitted effect of over 45% in size
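ATP quantification (ATPlite) reports survival of PC12 cells in which tebufenozide, 100 nM final, switches on Htt exon 1 with 103 glutamines linked to GFP; compounds are titrated.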
LMNA splice mod = qHTS Assay for Modulators of Lamin A Splicing; HeLa LMNA splicing GFP/RFP minigene ratio, 48 h; Potency, µM (highest dose often 46.1 µM), for the others: at the top dose ratio change, negative = inhibition, most hits filed as inhibitors; hit rate 0.01% among 200,000; active = well fitted inhibition curve with a large enough effect in the signal ratio, with a control signal flat, not every such curve was filed as active; inconclusive = small, poorly fitted or top-dose-only effect, or effect the other way, or a change in a side signal; the % refers to the signal ratio; note: % is set by controls: 0 for no effect and ±100 for the full control effect
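Read-out is the ratio of GFP to DsRed2 object intensity, acquired by 488 nm laser-scanning cytometry on HeLa lamin A-EGFP minigene reporter cells. Compound incubation 48 hrs at 37 °C in Opti-MEM with 2% FBS; DMSO 0.5% final.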
ALDH1A1 inh = qHTS Assay for Inhibitors of Aldehyde Dehydrogenase 1 (ALDH1A1); Aldehyde dehydrogenase 1A1 (Homo sapiens), P00352; Purified ALDH1A1, NADH fluorescence, propionaldehyde substrate; Potency, µM (top dose mostly 75.3 µM), inactives show at the highest dose activity, negative = inhibition, most hits filed as inhibitors; hit rate 7.3% among 220,000; AID 1030, 2008;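 note: plate controls were no enzyme wells and a reference inhibitor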
Target sequence (P00352 whole entry, looked up): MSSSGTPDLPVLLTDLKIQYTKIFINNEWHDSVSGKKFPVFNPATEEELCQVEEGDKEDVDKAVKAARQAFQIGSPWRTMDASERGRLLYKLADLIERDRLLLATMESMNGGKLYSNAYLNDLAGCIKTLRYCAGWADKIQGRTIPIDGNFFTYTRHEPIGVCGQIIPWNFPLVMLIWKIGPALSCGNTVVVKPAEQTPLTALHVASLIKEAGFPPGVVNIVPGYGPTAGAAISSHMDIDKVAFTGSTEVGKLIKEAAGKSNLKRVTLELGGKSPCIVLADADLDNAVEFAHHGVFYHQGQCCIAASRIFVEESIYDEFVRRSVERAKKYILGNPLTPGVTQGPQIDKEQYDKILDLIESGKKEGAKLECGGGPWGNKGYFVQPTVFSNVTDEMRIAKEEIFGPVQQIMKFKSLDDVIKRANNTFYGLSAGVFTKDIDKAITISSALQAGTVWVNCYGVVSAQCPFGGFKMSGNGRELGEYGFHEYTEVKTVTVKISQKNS
* hit, by the source's call; u = inconclusive; x = no result shown; [ ] = dose if it differs, or a comment. Unless noted, calls come from the whole dose curve; as a rule, active = well fitted inhibition curve with a large enough effect (not every such curve was filed as active); inconclusive = small, poorly fitted or top-dose-only effect, or another doubt; inactive = no such curve, though single readings can be large or run the other way. Potency is the fitted concentration of half-maximal effect.

SMILES	HPGD block	HTT aggregate	HTT ATP protect	LMNA splice mod	ALDH1A1 inh
Cc1csc(SCC(=O)Nc2cccc(S(=O)(=O)N3CCCC3)c2)n1	-0.8%	4.2%	-1.3%	-11.8%	25.1µM*
O=C(O)COc1ccccc1/C=C1\SC(=S)N(/N=C/c2ccccc2O)C1=O	8.91µM*	4.7%	19.7%[10 µM]	-10.9%	u
Sc1ccc2ccccc2c1CNCc1ccccc1	-6.6%	x	0.5%[10 µM]	x	-8.4%[13.5 µM]
Cc1ccc(C(=O)NCC(=O)NCCc2ccc(S(N)(=O)=O)cc2)s1	x	-1.3%[9.22 µM]	12.7%[10 µM]	x	x
CC(C)NC(=O)c1onc(CSc2ccc(F)cc2)c1C(=O)O	39.8µM*	1.2%	-2.6%	5.1%[0.0737 µM]	u
COc1ccccc1CN=Cc1[nH]c2ccc(Br)c(Cl)c2c1O	12.6µM*	u	-16.7%	-10.3%	0.794µM*
COc1ccc(NC(=O)CCl)cn1	x	12.8%[9.22 µM]	-13.5%[10 µM]	x	x
CCOc1ccccc1NC(=O)C(NS(=O)(=O)c1cccc2nsnc12)c1ccccc1 (stereo not given)	x	x	x	10.7%[46 µM]	x
Cc1ccc(-c2nc3ccccc3[nH]2)cc1NC(=O)/C=C/c1ccco1	-19.0%	u	-68.3%	13.3%	12.6µM*
O=C(CSc1c(Cl)cccc1Cl)NC1CCCc2ccccc21 (stereo not given)	-6.1%	-19.9%	-12.5%[10 µM]	-4.5%	9.4%
CCOC(=O)CSc1nc2ccccc2n1CC(=O)NC(C)(C)C	-4.3%	19.3%	0.9%	-5.9%	-4.8%
CCN(CC)C(=O)CSc1nc2ncc(Br)cc2[nH]1	x	0.9%	-1.9%	-0.9%	u
CCNc1nc(NCC)n2c(SCc3nc4ccccc4c(=O)[nH]3)nnc2n1	-9.2%	3.9%	6.7%[10 µM]	-11.2%	2.8%
CCOC(=O)N1CCN(C(=O)c2ccc3nc(N4CCC(C)CC4)sc3c2)CC1	u	-9.6%	-15.0%	-2.4%	u
CCCCn1c(SCC(=O)c2cc(OC)ccc2OC)nc2cc(S(N)(=O)=O)ccc21	-7.4%	22.8%	10.2%[10 µM]	2.3%	u
O=C(CC1CCCCC1)NCC1CCCO1 (stereo not given)	14.1µM*	-2.9%	-10.7%	1.6%	-2.9%
O=C(CSc1n[nH]c(-c2cccs2)n1)NCc1cccs1	17.8µM*	-4.8%	-20.8%[10 µM]	12.4%	24.4%
O=C(CCCOc1ccccc1)NCC1CCCO1 (stereo not given)	12.6µM*	u	1.8%	13.1%	-2.9%
C/C(CC(=O)Nc1ccc(Cl)c(C(F)(F)F)c1)=N\NC(=O)c1ccccc1O	-29.2%	15.8µM*	-3.7%[10 µM]	u	-0.3%
O=C(c1ccccc1)N1CCN(c2nc3ccc([N+](=O)[O-])cc3s2)CC1	x	20.8%	-7.5%	x	10µM*
O=C(CCSCCC(=O)NCC1CCCO1)NCC1CCCO1 (stereo not given)	-4.4%	-14.8%	8.6%	1.3%	-7.1%
CN(c1ccc(O)cc1)c1nc(-c2cccs2)cs1	x	15.0%[9.22 µM]	31.8%[10 µM]	0.1%[46 µM]	6.8%
COc1ccccc1CN1CCCC2(CCN(C(=O)c3cnccn3)CC2)C1	-4.6%	x	18.1%	x	-6.2%
CCCCn1c(SCC(=O)N2CCC(C)CC2)nc2cc(S(N)(=O)=O)ccc21	28.2µM*	15.4%	1.2%	2.8%	7.8%
CCN(CC)S(=O)(=O)c1ccc(C(=O)NCc2n[nH]c(=S)n2Cc2ccccc2)cc1	-10.2%	-0.3%	3.0%	6.9%	2.51µM*
SMILES	HPGD block	HTT aggregate	HTT ATP protect	LMNA splice mod	ALDH1A1 inh
COc1cccc(/C=C/C(=O)c2ccc(NC3=NCCCS3)cc2)c1	x	18.8%	x	x	u
O=C(N/N=C/C=C/c1ccccc1[N+](=O)[O-])c1cc(-c2ccccc2)n[nH]1	25.1µM*	-2.5%	x	u	u
Cc1cccc(OCCn2nc(C(=O)O)c3ccccc3c2=O)c1	28.2µM*	15.1%	-7.7%	13.6%	-11.8%
COc1ccc(CSc2nc(C)cc(C)c2S(C)(=O)=O)cc1	x	-21.1%	2.8%[10 µM]	19.8%[46 µM]	2.9%
CC(Sc1nnnn1-c1ccc(Cl)cc1)C(=O)NCC(=O)Nc1ccc(F)c(F)c1F (stereo not given)	-17.2%	6.4%	43.5%[0.074 µM]	u	2.7%
C=CCSc1nc2c(N)ncnc2n1[C@@H]1O[C@H](CO)[C@@H](O)[C@@H]1O	-1.9%	x	-6.4%[10 µM]	x	7.4%[13.5 µM]
Cc1ccccc1NC(=S)NCc1ccco1	-14.4%	26.6%	12.7%[10 µM]	-3.8%	-7.3%
Cc1ccccc1/C=N/n1c(-c2ccccn2)n[nH]c1=S	x	-13.6%[9.22 µM]	6.2%[10 µM]	x	x
COCCNC(=O)c1ccc(Cc2nc3ccccc3[nH]2)cc1	-10.5%	x	x	x	15.0%
CCOCCCNC(=O)c1ccc2c(c1)OCO2	14.1µM*	u	-1.9%	-2.8%	14.2%
CC(C)NS(=O)(=O)c1ccc(OCC(=O)Nc2ccc3c(c2)OCO3)cc1	x	-3.5%	-34.9%	x	u
O=C(CSc1nnc(Cn2nnc(-c3ccccc3)n2)n1-c1ccccc1)Nc1ccc(F)cc1	-1.5%	15.6%	-4.8%[10 µM]	0.7%	u
COC(=O)C(C(=O)OC)[C@@H](NC(=O)OCc1ccccc1)c1ccccc1	-6.7%	x	13.2%	x	-15.7%
CC(C)(C)Nc1nc(OCC#N)nc(N2CCCCC2)n1	x	-7.6%[9.22 µM]	-15.9%[10 µM]	x	17.8µM*
CCN(Cc1ccncc1)Cc1c(O)ccc2ccccc12	x	36.9%	x	x	10µM*
COc1cc(OC)cc(-n2nnnc2SCC(=O)N2CCCc3ccccc32)c1	-17.6%	2.0%	13.3%[10 µM]	-9.3%	2.82µM*
CCOC(=O)c1cc(S(=O)(=O)N2CCN(c3cc(C)ccc3C)CC2)[nH]n1	x	x	x	-13.9%[46 µM]	x
Cc1ccc(-c2n[nH]c(=S)n2/N=C/c2c(C)[nH]n(-c3ccccc3)c2=O)cc1	x	-6.4%	-51.4%	u	-9.7%
CC1(C)CC(=O)C=C(OC(=O)c2ccc(Cl)cc2)C1	14.1µM*	11.0%	4.2%[10 µM]	-3.7%	6.8%
CC1CN(C(=O)c2ccc3c(c2)OCO3)CC(C)O1 (stereo not given)	25.1µM*	-4.5%	6.3%[10 µM]	-2.5%	13.3%
COc1ccccc1NS(=O)(=O)c1cc(NC(=O)c2sccc2C)ccc1N1CCCC1	x	26.8%	-25.3%	-21.4%[46 µM]	10µM*
N#CC1=C(N)C2=CCCC[C@H]2[C@H](c2ccc(Br)cc2)C1(C#N)C#N	-25.3%	7.4%	2.3%[10 µM]	u	12.6µM*
O=C(Cc1ccccc1)NCc1ccc2c(c1)OCO2	31.6µM*	3.4%[9.22 µM]	-13.6%	10.6%	-5.9%
Cc1nc(-c2ccc(S(=O)(=O)N3CCN(c4ccccc4F)CC3)cc2)co1	x	x	x	-8.9%[46 µM]	x
Cc1ccccc1NC(=S)NC(NC(=O)c1ccco1)C(Cl)(Cl)Cl (stereo not given)	-15.8%	-18.2%	-1.0%[10 µM]	u	9.46µM*
